RXFP1 antag = qHTS Assay for Antagonists of the Relaxin Receptor RXFP1; Relaxin receptor 1 (Homo sapiens), Q9HBX9; HEK293-RXFP1, relaxin-stimulated cAMP HTRF, 30 min; active compounds read low; activity change, negative = inhibition, % at 57.5 µM; 0.59% of 350,000 active; AID 1259400, 2018;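 active = activity change of -60% or lower, but not beyond a set lower limit; inconclusive = change between -60% and -40%, or beyond the set limit; inactive = change above -40%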
Target sequence (Q9HBX9 whole entry, looked up): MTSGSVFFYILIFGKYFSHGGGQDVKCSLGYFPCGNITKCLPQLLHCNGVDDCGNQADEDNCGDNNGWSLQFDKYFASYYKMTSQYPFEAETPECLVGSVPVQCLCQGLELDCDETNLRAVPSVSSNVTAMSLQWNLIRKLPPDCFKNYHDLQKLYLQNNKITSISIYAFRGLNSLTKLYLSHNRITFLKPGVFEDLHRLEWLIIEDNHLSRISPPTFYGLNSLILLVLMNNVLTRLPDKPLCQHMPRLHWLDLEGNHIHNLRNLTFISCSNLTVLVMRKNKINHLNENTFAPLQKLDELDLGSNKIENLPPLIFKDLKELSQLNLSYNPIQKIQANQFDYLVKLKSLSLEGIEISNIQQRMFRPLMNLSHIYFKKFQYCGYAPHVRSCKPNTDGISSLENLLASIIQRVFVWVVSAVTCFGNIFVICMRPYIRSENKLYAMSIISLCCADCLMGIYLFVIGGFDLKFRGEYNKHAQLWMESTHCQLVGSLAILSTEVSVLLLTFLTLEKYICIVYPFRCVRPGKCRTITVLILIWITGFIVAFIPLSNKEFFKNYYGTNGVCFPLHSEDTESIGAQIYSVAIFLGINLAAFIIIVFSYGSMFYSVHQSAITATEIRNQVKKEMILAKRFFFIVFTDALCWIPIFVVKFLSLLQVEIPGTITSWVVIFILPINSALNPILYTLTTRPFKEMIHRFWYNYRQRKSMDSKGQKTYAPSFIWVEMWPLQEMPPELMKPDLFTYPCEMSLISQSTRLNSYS
Giardia killer = Small Molecules that selectively kill Giardia lamblia: qHTS; Giardia lamblia trophozoite viability; activity change, % at 7.66 µM, hits read low; 0.15% of 340,000 active; in the data active = activity change below about -80%; inconclusive = between about -30% and that limit;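 also: parasites exposed to compound for two days anaerobically before the ATP read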
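Compounds were tested on trophozoites seeded at 100 cells/well and held 48 hrs at 37 deg C anaerobically. An ATP-based luminescent kit measured the remaining live cells.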
RXFP1 ag = qHTS Assay for Agonists of the Relaxin Receptor RXFP1; Relaxin receptor 1 (Homo sapiens), Q9HBX9; HEK293T-RXFP1 cAMP TR-FRET, 30 min; response scale: percent of porcine relaxin response, buffer zero; Potency, µM (titrated, usually from 57.5 µM), actives largely listed as activators; 0.3% of 370,000 active; AID 2676, 2010; active = well fitted activation curve with a large enough effect; inconclusive = small, poorly fitted or top-dose-only effect; also: nearly all actives have a fitted effect of over 60% in size
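Agonist response is measured as cAMP accumulation in an RXFP1-transfected HEK293T line under PDE4 inhibition. Values are scaled between buffer-only and 29 nM porcine relaxin, and EC50s come from standard Hill equation fits.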
gsp ag = qHTS for Agonist of gsp, the Etiologic Mutation Responsible for Fibrous Dysplasia/McCune-Albright Syndrome: qHTS | Potency, µM (doses to about 76.9 µM), most hits filed as activators | AID 624287, 2012 | gsp mutant cells, cAMP HTRF, 30 min | 0.13% of 340,000 active; active = well fitted activation curve with a large enough effect; inconclusive = small, poorly fitted or top-dose-only effect, or another doubt; inactive = no such curve, though single readings can be large or run the other way; cell line not stated here;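 also: phosphodiesterase inhibitor Ro 20-1724 added with compounds to block cAMP breakdown; nearly all actives have a fitted effect of over 60% in size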
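Cells stably selected in G418 were plated at 2000/well, grown 16-24 hr, then given compounds in DMSO with the PDE inhibitor […] (300 uM solution added) for 30 min at 37C; cAMP was read by HTRF.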
gsp antag = qHTS for Antagonists of gsp, the Etiologic Mutation Responsible for Fibrous Dysplasia/McCune-Albright Syndrome: qHTS. Potency, µM (top dose mostly 76.9 µM), actives largely listed as inhibitors. 0.4% of 340,000 active. gsp-mutant cells, cAMP HTRF, 30 min. AID 624288, 2012; calls by dose curve; cell line not stated here;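 also: intracellular cAMP measured with PDE inhibitor Ro 20-1724 present during compound exposure; nearly all actives have a fitted effect of over 65% in size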
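HTRF cAMP measurement after 30 min RT detection following 30 min, 37C compound treatment alongside […] (added as 300 uM solution) in G418-selected cells seeded at 2000/well and grown 16–24 h.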
FBPA coupling cs = qHTS Assay for Inhibitors of Fructose-1,6-bisphosphate Aldolase from Giardia Lamblia: Coupling assay counterscreen; activity change, negative = inhibition, % at 58.2 µM, hits read low; AID 2472, 2010; 0.67% of 290,000 active; coupling enzyme system counterscreen, AmpLite Red fluorescence; in the data active = activity change below about -30%
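Counterscreen lacking aldolase: glyceraldehyde-3-phosphate coupling-enzyme reagent preincubated 10 min at RT with compound (at 57.5 uM final), then substrate/coupling system with AmpLite Red added; fluorescence read at 525/598 nm after 20 min RT.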
A number is an active result; n = inactive; u = inconclusive; x = no result given; ! = a repeat was not active; [ ] = dose if it differs, or a comment. Shown are actives, neighbours in structure and some others; about 1.6% of the full set was active somewhere.

SMILES	RXFP1 antag	Giardia killer	RXFP1 ag	gsp ag	gsp antag	FBPA coupling cs
Cc1ccnc(NC(=O)c2ccc([N+](=O)[O-])o2)c1	n	u	n	u	n	n
Cc1ccc(C(=O)Nc2cccc(O)c2)cc1S(=O)(=O)N1CCCCCC1	-82.8!	n	n	n	n	n
O=C(NC(=S)NNC(=O)c1cc2ccccc2cc1O)c1ccco1	-70	n	n	n[15.4 µM]	n	n
CCOC(=O)c1nn(-c2ccc(F)cc2)c(=O)c2c(N)scc12	n	n	n	n	n	n
O=S(=O)(/N=C(/Nc1ccccn1)c1ccc(Cl)cc1)c1ccc(Cl)cc1	n	n	n	n	n	n
Cc1ccccc1CN1C(=O)/C(=C\c2ccc(C(=O)NCCN3CCOCC3)cc2)Sc2ccccc21	n	n	n	n	n	n
CC(=O)N/N=C/c1ccc([N+](=O)[O-])o1	n	x	x	x	x	x
COc1ccc(-c2cc(OC(=O)c3ccccc3)c3c(C)oc(C)c3c(=O)c2)cc1OC	n	x	n	x	x	x
COc1ccc(O[C@H]2C=C[C@@H](c3ccccc3)O[C@H]2COC(=O)CC/C(C)=N\O[C@@H](C)c2cc(-c3c(C)cc(C)cc3C)no2)cc1	x	x	x	x	x	n
COCCn1c(CN2CCN(C(=O)c3ccco3)CC2)nc2c1c(=O)n(C)c(=O)n2C	n	n	n	18µM	n	n
COc1ccc(OC2C=CC(C#Cc3ccc(F)cc3F)OC2CO)cc1 (stereo not given)	x	x	x	x	x	n
CCc1cccc(C)c1NC(=O)c1cc(S(=O)(=O)N2CCOCC2)cn1C	n	x	n	x	x	x
CCCc1cc(-c2[nH]ncc2-c2ccc3c(c2)OCCCO3)c(O)cc1O	-75.9	n	n	u	n	n
CN1CCN(c2oc(-c3ccc(OCc4ccc(Cl)cc4)cc3)nc2C#N)CC1	x	n	x	x	x	x
Brc1cc2[nH]cnc2c2ccccc12	n	n	n	n	n	-39.2
C[C@@H](c1ccccc1)N1C(=O)[C@H]2[C@H]3[C@H](O)[C@H](O)C/C(=N/NC(=O)OCc4ccccc4)[C@@H]3CC[C@@H]2C1=O	x	x	x	x	x	n
CCOC(=O)c1nn(-c2ccc(C)cc2)c(=O)c2c(N)scc12	n	n	n	n	n	-54.8
COc1ccc(CNC(=O)C(CC(C)C)NS(=O)(=O)c2ccc3c(c2)oc(=O)n3C)cc1 (stereo not given)	x	x	n	x	x	x
CCC(=O)c1c[nH]c(C(=O)NCc2cccnc2)c1	n	n	n	n[15.4 µM]	n	n
CN(CCCS(=O)(=O)[O-])c1ccc(/C=C/c2ccc3ccccc3[n+]2C)cc1	n	n	n	n	n	n
COc1ccc(N(Cc2cccs2)C(=O)COc2cc(C)c(Cl)c(C)c2)cc1	-69.2	x	n	x	x	x
Cc1ccc(C)c(OCC(O)CN2CCC(Cc3ccccc3)CC2)c1 (stereo not given)	-70	n	n	n	n	n
CCc1nn(CC(=O)NCCCOC)c(=O)c2cc3occc3n12	x	x	n	x	x	x
Cn1c(=O)c2c(nc(CN3CCN(Cc4ccccc4)CC3)n2Cc2ccccc2)n(C)c1=O	x	x	n	x	x	n
CC1(C(=O)N/N=C/c2ccc([N+](=O)[O-])o2)CC1(Br)Br (stereo not given)	x	-90	n	n	n	n
SMILES	RXFP1 antag	Giardia killer	RXFP1 ag	gsp ag	gsp antag	FBPA coupling cs
Cc1cc(C(=O)CSc2nc3ccccc3c(=O)[nH]2)c(C)n1CC1CCCO1 (stereo not given)	n	n	n	n[15.4 µM]	35µM	n
Cc1ccc(-c2csc(NS(=O)(=O)c3cccc(F)c3)n2)o1	-75.1	n	x	n[15.4 µM]	n	x
C(=C\c1ccco1)/C=N/n1cnnc1	n	n	n	n	n	-40
Cc1ccc(C)n1-c1ccc(C(=O)NN)cc1	-71.3	n	n	n[15.4 µM]	n	n
CCC(c1nnnn1CCOC)N(Cc1cc2cc(C)c(C)cc2[nH]c1=O)CC1CCCO1 (stereo not given)	n	n	n	u	n	n
CN(C(=O)CSc1nc2scc(-c3ccccc3)c2c(=O)[nH]1)c1ccccc1	-64	n	x	n	u	x
CC(C)(C)Nc1nc(C#N)nc(Nc2ccccc2)n1	x	x	x	x	x	n
O=C(/C=C/Nc1ccc(F)cc1Br)c1ccccc1	n	-89	n	n	n	n
CC1(c2ccccc2Br)NC(=O)N(CC(=O)NC2CCCCC2)C1=O (stereo not given)	n	n	n	n	n	x
Cc1nnc(Sc2cc(NCCCO)c([N+](=O)[O-])c3nonc23)s1	-68.2	n	n	n[15.4 µM]	n	-36.5
COc1ccc(C(=O)Cc2nnc(C)s2)c(OC)c1	n	n	n	n	n	-33.7
COc1ccc(C(=O)c2sc3nc(C)cc(-c4cccs4)c3c2N)cc1OC	n	n	n	u	n	n
CC(C)(C)c1ccc(C(=O)NC(=S)NCc2ccco2)cc1	n	n	n	n	n	x
Cc1ccc(N(Cc2cccs2)C(=O)COc2cccc(C)c2)cc1	x	x	n	x	x	x
C[C@H](CO)N1C[C@H](C)[C@@H](CN(C)C)OCc2cnnn2CCCC1=O	n	x	x	n	x	x
Cc1cc(C(=O)N2CCCC(C(=O)c3ccc(Oc4ccccc4)cc3)C2)n[nH]1 (stereo not given)	-85	n	n	n	35µM	n
CCOC(=O)c1ccc(NC(=O)C(CC)Sc2nncn3c2cc2oc(C)cc23)cc1 (stereo not given)	-79.5	x	n	x	x	x
CC[N+]1(CC)CCC(=C(c2ccccc2)c2ccccc2)C1C (stereo not given)	n	x	x	x	x	x
Cc1ccc(-n2c(O)c(/C=N/Nc3ccc(S(=O)(=O)N4CCOCC4)cc3[N+](=O)[O-])c3ccccc3c2=O)c(C)c1	-94	u	n	n[15.4 µM]	40µM	n
COc1ccc(OC)c(Nc2cc(-c3ccccc3)nc(N)n2)c1	n	n	n	n	n	n
COc1cc(C2C(C(=O)c3cc4ccccc4o3)=C(O)C(=O)N2CCN2CCOCC2)ccc1OCCC(C)C (stereo not given)	n	n	28µM	u	n	n
COc1cc2cc(NC(C)=O)cc(NCc3ccccc3)c2cc1OC	n	n	n	n	n	n
O=C(CSc1ccc2nnc(-c3ccncc3)n2n1)Nc1ccc2c(c1)OCO2	x	n	n	15.8µM	n	n
CS(=O)(=O)c1ncc(Cl)c(C(=O)Nc2ccc(N3CCOCC3)cc2)n1	n	n	n	n	n	n
Cc1ccc(CC(CC(=O)O)C(=O)Nc2ccc(Cl)cc2)cc1 (stereo not given)	n	n	n	n	n	n
CC(C)C[C@H](NC(=O)[C@@H]1CCCN1C(=O)[C@H](Cc1ccccc1)NC(=O)[C@H](C)NC(=O)[C@H](CCC(=O)O)NC(=O)[C@H](C)NC(=O)[C@H](CO)NC(=O)[C@H](CCC(=O)O)NC(=O)[C@H](CC(=O)O)NC(=O)[C@H](CCC(=O)O)NC(=O)[C@H](C)NC(=O)CNC(=O)[C@H](CC(N)=O)NC(=O)[C@@H]1CCCN1C(=O)[C@H](Cc1ccc(O)cc1)NC(=O)[C@@H](NC(=O)[C@H](CCCCN)NC(=O)[C@@H](NC(=O)[C@@H]1CCCN1C(=O)[C@@H](N)CCCNC(=N)N)C(C)C)C(C)C)C(=O)N[C@@H](CCC(=O)O)C(=O)N[C@@H](Cc1ccccc1)C(=O)O	x	x	x	x	x	n
